Data published in PubChem BioAssay AID488895 (Broad Institute, 2010).
The whole screen tested about 340,000 compounds, of which about 120 (0.035%) were called active.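 The calls were made as follows: active = mean replicate inhibition at least 50% and at least half of replicates individually reaching 50%; inconclusive = only one of the two criteria met; inactive = neither criterion met.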 The sample as a whole holds a higher share of actives than the screen did.

Assay: blockers of twin-arginine translocation in E. coli – MC4100, TorA-mCherry reporter, fluorescence, single point, primary screen (AID 488895);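 also: exported cargo escapes ClpAP degradation while cytoplasmic cargo is degraded and loses fluorescence; 0% = median of neutral control wells and 100% = median of NaSCN control wells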
Settings: E. coli MC4100 TorA-mCherry Tat export, at 10 µM, stronger effect = higher value

| Compound | inhibition |
| --- | --- |
| NC(=O)CCC(NS(=O)(=O)c1ccc(Cl)cc1)C(=O)NCc1ccccc1Cl (stereo not given) | -7.83% (inactive) |
| Oc1ccccc1-c1cc(-c2ccc(Cl)cc2)n[nH]1 | -12.8% (inactive) |
| Cc1ccc(C(=O)NC2CCCC(C)C2C)cc1S(=O)(=O)N1CCCCC1 (stereo not given) | -3.8% (inactive) |
| NC(=O)C1(N2CCCCC2)CCN(C(=O)c2ccc(C#Cc3ccccc3)o2)CC1 | -3.45% (inactive) |
| Cn1c(SCC(=O)NC2CCCCC2)nnc1-c1cc2ccccc2o1 | 1.56% (inactive) |
| COc1ccc2c3c1O[C@H]1C[C@@H](O)C=C[C@@]31CCN(C)C2 | -6.89% (inactive) |
| CC1C(=O)Nc2ccc(S(=O)(=O)N3CCN(c4ccccc4F)CC3)cc2NC1=O (stereo not given) | 2.39% (inactive) |
| O=S(=O)(c1ccc(F)cc1)n1ccc(-c2cnc(-c3ccccc3)s2)n1 | 1.96% (inactive) |
| NC(=O)C[C@@H]1NC(=O)CNC(=O)c2cc([N+](=O)[O-])cc(I)c2NCCC(C(N)=O)NC1=O (stereo not given in full) | -3.55% (inactive) |
| O=C(NCCO)C(=O)NCC(c1ccc2c(c1)OCO2)N1CCN(c2ccc(F)cc2)CC1 (stereo not given) | 0.936% (inactive) |
| C=CCCC(=O)N1C[C@H]2CON(C)[C@H]2C[C@H]1c1cccc(Nc2ccccc2)c1 | 1.87% (inactive) |
| C=CCN(CC=C)CCOc1ccccc1[N+](=O)[O-] | -4.39% (inactive) |
| COC(=O)c1c(C)oc(C)c1S(=O)(=O)Nc1ccc(C(C)C)cc1 | 8.29% (inactive) |
| COc1ccc(CNC(=O)C(NS(=O)(=O)c2cccc3nsnc23)C(C)C)cc1 (stereo not given) | -12.3% (inactive) |
| COc1cccc(CCNC(=O)COc2cccc3c2OC(C)(C)C3)c1 | -3.07% (inactive) |
| CCc1ccc(NC(=O)c2ccc(Cn3cc([N+](=O)[O-])cn3)cc2)cc1 | 1.09% (inactive) |
| CC(C)c1ccc(NC(=O)C2CCCN(S(=O)(=O)c3cccnc3)C2)cc1 (stereo not given) | -2.58% (inactive) |
| O=C(Cc1ccccc1F)NC1CCSc2ccccc21 (stereo not given) | -4.99% (inactive) |
| c1ccc2c(-c3nn4nnnc4c4ccccc34)cccc2c1 | 13.5% (inactive) |
| Cc1cc(S(=O)(=O)NCc2ccccn2)c(Cl)cc1Cl | -16.8% (inactive) |
| CCCCNC(=O)c1cn(CC)c2cc(N3CCN(C(=O)c4ccco4)CC3)c(F)cc2c1=O | -4.43% (inactive) |
| O=C(O)c1ccccc1OCc1ccccc1Cl | -2.88% (inactive) |
| CCN(CC)c1ccc(C(=O)c2cnc(/N=C/N(C)C)s2)cc1 | 12.9% (inactive) |
| COc1ccccc1CNS(=O)(=O)c1c(C)[nH]c(C)c1C(=O)N1CCCCC1 | -2.57% (inactive) |
| Cc1ccc(NC(=S)NC(NC(=O)Cc2cccc3ccccc23)C(Cl)(Cl)Cl)cc1 (stereo not given) | -13% (inactive) |
